Measurements from PubChem BioAssay.
Results filed as inconclusive are left out. Unmarked numbers belong to inactive results.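 How the source made its calls, unless noted: active means cell viability at or below a set limit in both duplicate runs, the limit being the all-compound median minus 4 SD (cut at about 23% in these data, passing the limit was not always enough); inconclusive means no clear call, values can overlap the other calls; inactive means the rest.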

Experiment: growth suppression of beta-catenin knockout HCT116, pilot screen, human colon tumor cells (AID 823);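 further: 0% = wells killed by 20 µM Hyamine and 100% = untreated DMSO cell wells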
Settings: CellTiter-Glo, 60 h, at 10 µM, hits give low values

SMILES	viability [%]
COC(=O)c1ccc(Cl)c(NC(=O)NC2CCCCC2)c1	96.3
COc1ccccc1OCC(=O)Nc1ccc(S(=O)(=O)NC(C)=O)cc1	89.2
O=C(CSc1nc(-c2ccco2)cc(C(F)(F)F)n1)NC1CCCC1	89.3
Cc1ccc(-n2c(C)cc(C(=O)OCC(=O)N(C)C3CCS(=O)(=O)C3)c2C)cc1 (stereo not given)	91.7
CC1c2[nH]c3ccccc3c2CCN1S(C)(=O)=O (stereo not given)	98.4
CCOC(=O)C1CCCN(C(=O)CN(c2ccc(OC)cc2)S(=O)(=O)c2c(C)noc2C)C1 (stereo not given)	102
CC(C)NS(=O)(=O)c1ccc(CCC(=O)NCc2cccnc2)cc1	88
O=S(=O)(NCCO)c1cccc2cccnc12	94
O=c1[nH]c2ccc(Cl)cc2c(-c2ccccc2)c1N1CCOCC1	89.4
CC1Cc2ccccc2N1C(=O)CSC1=NCCS1 (stereo not given)	92.6
COc1cccc(-n2c(Cc3cc(=O)[nH]c(=O)[nH]3)nnc2SCC(=O)N2CCCCC2)c1	112
Cc1csc2nc(CNS(=O)(=O)c3ccc(-c4ccccc4)cc3)cn12	90.2
CC(=O)Nn1cc2c(=O)n(C)c(=O)n(C)c2c1	98.3
O=C(CCc1nc2ccccc2[nH]1)N1CCc2ccccc2C1	104
Cc1cc2cc(CCNC(=O)c3c(-c4ccccc4Cl)noc3C)c(=O)[nH]c2cc1C	94.9
Cc1ccc2c(c1)c1c(n2CC(O)CN2C(=O)CNC2=O)C(=O)CCC1 (stereo not given)	101
CCOC(=O)C1=C2N(C)c3ccccc3N2CCC1=O	97.5
CN(CC(=O)N1CC=C(c2ccccc2)CC1)S(=O)(=O)c1ccc2c(c1)c(=O)n(C)c(=O)n2C	94.1
CC1Cc2ccccc2N1C1=NS(=O)(=O)c2ccccc21 (stereo not given)	91.7
CCOC(=O)N1CCC(NC(=O)c2csc3c2CCCC3)CC1	95.2

SMILES	viability [%]
COC(=O)NCC(c1cccnc1)N1CCN(c2ccccc2F)CC1 (stereo not given)	95.6
Cc1nc2ccccc2n1-c1ccccc1	89.1
Cc1cc(-c2ccccc2)n2ncc(C#N)c2n1	103
CSC1=NCCN1C(=O)COc1ccccc1	97.8
COC(=O)c1ccccc1NC(=O)CSc1nccn1C	93.1
N#Cc1nc(-c2ccccc2F)oc1NCc1ccccc1	107
OC(C#CCN1CCCC1)c1ccccc1 (stereo not given)	91.6
COC(=O)c1ccc(CSc2ncn[nH]2)o1	94.7
COc1cc(/C=N/n2cnnc2)ccc1OC(=O)c1ccncc1	92.9
Cc1cc(NC(=O)CSCCc2ccncc2)no1	99.7
C=CCn1c(SCc2ccc(F)cc2)nc2c1c(=O)[nH]c(=O)n2C	96.9
Cn1c(NC(=O)CC(C)(C)C)cc(=O)n(C)c1=O	104
O=C(CSc1n[nH]c(-c2ccccc2)n1)c1ccccc1	95.8
Cc1cc(C(=O)NCC2CCCO2)n(-c2ccccc2)n1 (stereo not given)	100
COC(=O)CSc1nc2ccccc2nc1SCC(=O)OC	93.4
COC(=O)C1=C(C)N(c2cc(Cl)cc(Cl)c2)C(=O)C1	28.2
CC(=O)c1c(C)[nH]c(C(=O)Nc2cc(C)ccc2C)c1C	98.5
COc1cc(CN2CCN(c3cccc(C)c3C)CC2)cc(Br)c1O	80.7
Cn1c(SCC(=O)Nc2ccccc2F)nnc1-c1cccnc1	100
Cc1ccc(OCCn2c(C)c(/C=N/n3cnnc3)c3ccccc32)cc1	81.5

Experiment: growth suppression of PTEN-deleted HCT116, pilot screen, cell-based, HCT116 clonal line, CellTiter-Glo (AID 824;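 active means viability at or below 27.92% in each of two runs, the all-compound median minus 4 SD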;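 further: 0% = 20 µM Hyamine control and 100% = vehicle cell control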)
Settings: 60 h, at 10 µM, hits give low values

SMILES	viability [%]
COC(=O)c1ccc(Cl)c(NC(=O)NC2CCCCC2)c1	93
COc1ccccc1OCC(=O)Nc1ccc(S(=O)(=O)NC(C)=O)cc1	103
O=C(CSc1nc(-c2ccco2)cc(C(F)(F)F)n1)NC1CCCC1	89.5
Cc1ccc(-n2c(C)cc(C(=O)OCC(=O)N(C)C3CCS(=O)(=O)C3)c2C)cc1 (stereo not given)	91.1
CC1c2[nH]c3ccccc3c2CCN1S(C)(=O)=O (stereo not given)	90.8
CCOC(=O)C1CCCN(C(=O)CN(c2ccc(OC)cc2)S(=O)(=O)c2c(C)noc2C)C1 (stereo not given)	93.8
CC(C)NS(=O)(=O)c1ccc(CCC(=O)NCc2cccnc2)cc1	92.5
O=S(=O)(NCCO)c1cccc2cccnc12	85.4
O=c1[nH]c2ccc(Cl)cc2c(-c2ccccc2)c1N1CCOCC1	88
CC1Cc2ccccc2N1C(=O)CSC1=NCCS1 (stereo not given)	95.2
COc1cccc(-n2c(Cc3cc(=O)[nH]c(=O)[nH]3)nnc2SCC(=O)N2CCCCC2)c1	96.8
Cc1csc2nc(CNS(=O)(=O)c3ccc(-c4ccccc4)cc3)cn12	93.7
CC(=O)Nn1cc2c(=O)n(C)c(=O)n(C)c2c1	99.7
O=C(CCc1nc2ccccc2[nH]1)N1CCc2ccccc2C1	94.8
Cc1cc2cc(CCNC(=O)c3c(-c4ccccc4Cl)noc3C)c(=O)[nH]c2cc1C	94.7
Cc1ccc2c(c1)c1c(n2CC(O)CN2C(=O)CNC2=O)C(=O)CCC1 (stereo not given)	101
CCOC(=O)C1=C2N(C)c3ccccc3N2CCC1=O	93.8
CN(CC(=O)N1CC=C(c2ccccc2)CC1)S(=O)(=O)c1ccc2c(c1)c(=O)n(C)c(=O)n2C	80.3
CC1Cc2ccccc2N1C1=NS(=O)(=O)c2ccccc21 (stereo not given)	96.5
CCOC(=O)N1CCC(NC(=O)c2csc3c2CCCC3)CC1	93.6

SMILES	viability [%]
COC(=O)NCC(c1cccnc1)N1CCN(c2ccccc2F)CC1 (stereo not given)	102
Cc1nc2ccccc2n1-c1ccccc1	96.4
Cc1cc(-c2ccccc2)n2ncc(C#N)c2n1	98.8
CSC1=NCCN1C(=O)COc1ccccc1	104
COC(=O)c1ccccc1NC(=O)CSc1nccn1C	92.2
N#Cc1nc(-c2ccccc2F)oc1NCc1ccccc1	90.5
OC(C#CCN1CCCC1)c1ccccc1 (stereo not given)	98.8
COC(=O)c1ccc(CSc2ncn[nH]2)o1	97.5
COc1cc(/C=N/n2cnnc2)ccc1OC(=O)c1ccncc1	99.1
Cc1cc(NC(=O)CSCCc2ccncc2)no1	105
C=CCn1c(SCc2ccc(F)cc2)nc2c1c(=O)[nH]c(=O)n2C	89
Cn1c(NC(=O)CC(C)(C)C)cc(=O)n(C)c1=O	105
O=C(CSc1n[nH]c(-c2ccccc2)n1)c1ccccc1	95.5
Cc1cc(C(=O)NCC2CCCO2)n(-c2ccccc2)n1 (stereo not given)	103
COC(=O)CSc1nc2ccccc2nc1SCC(=O)OC	92
COC(=O)C1=C(C)N(c2cc(Cl)cc(Cl)c2)C(=O)C1	45.7
CC(=O)c1c(C)[nH]c(C(=O)Nc2cc(C)ccc2C)c1C	96.6
COc1cc(CN2CCN(c3cccc(C)c3C)CC2)cc(Br)c1O	86.6
Cn1c(SCC(=O)Nc2ccccc2F)nnc1-c1cccnc1	92.8
Cc1ccc(OCCn2c(C)c(/C=N/n3cnnc3)c3ccccc32)cc1	76
